“And” between values parts separate entries of the source, which are not always exact repeats. Identical values can stand only once.

28 compounds from ChEMBL document CHEMBL1157539, “Thousands of chemical starting points for antimalarial lead identification” (Nature, 2010) can be followed below.

What all share (format): functional
Test [1] has as its system Plasmodium falciparum. Briefly: GSK_TCMDC: Inhibition of Plasmodium falciparum 3D7 in whole red blood cells, using parasite LDH activity as an index of growth. Test compounds present at 2uM.
For test [2], the system named is Plasmodium falciparum. Briefly: GSK_TCMDC: Inhibition of Plasmodium falciparum Dd2 in whole red blood cells, using parasite LDH activity as an index of growth. Test compounds present at 2uM.
The test system of the next test is HepG2. Briefly: GSK_TCMDC: Percent inhibition of human HepG2 cell line. Test compounds present at 10uM.

For `CC[C@H]1CN2CC[C@@H]1C[C@H]2[C@H](O)c1cc(-c2cc(Cl)cc(Cl)c2)nc2ccc(OC)cc12`, the Inhibition in the test on Plasmodium falciparum [1] is listed as 99%; in the test with Plasmodium falciparum [2], 97%; in the test with HepG2, 0%.

In the case of `CC(Cc1ccc([N+](=O)[O-])cc1)NCC(O)c1cccc(C(F)(F)F)c1` (centres undefined), the Inhibition in the test with Plasmodium falciparum [1] was 98%; with Plasmodium falciparum [2], 92%; in the test with HepG2, 0%.

On to `CC(Cc1ccc(OCCCCOc2ccccc2)cc1)NCCc1ccccc1Cl` (centres undefined), for which the Inhibition in the test with Plasmodium falciparum [1] is 97%; in the test with Plasmodium falciparum [2] it was 58%; in the test on HepG2 it was 100%.

In the case of `COc1cc(NC(=O)c2nn(CCCN3CCC4(CC3)C(=O)NCN4c3ccccc3)cc2-c2ccc(Cl)c(Cl)c2)cc(OC)c1OC`, the Inhibition with Plasmodium falciparum [1] came to 97%; with Plasmodium falciparum [2], 75%; with HepG2 it was 0%.

Turning to `CN1CCC(N(C)c2nccc(N3CCN(Cc4cncn4Cc4ccccc4)CC3)n2)CC1`, the Inhibition in the test on Plasmodium falciparum [1] is 100%; in the test on Plasmodium falciparum [2], 100%; in the test on HepG2, 15%.

As to `CC(C)CNCc1ccc(-c2cccc(CN(C(=O)NC3CCCCC3)C3CCN(Cc4ccccc4)CC3)c2)cc1.O=C(O)C(F)(F)F`, the Inhibition in the test with Plasmodium falciparum [1] is 98%; in the test with Plasmodium falciparum [2] it was 88%; with HepG2 it was 20%.

Consider `CN(C)c1cccc(NC(=O)N[C@H]2N=C(c3ccccc3)c3ccccc3N(CC(=O)N3CCCC3)C2=O)c1`, for which the Inhibition was 98% with Plasmodium falciparum [1], 98% with Plasmodium falciparum [2] and 0% in the test with HepG2.

Consider `CN(C)CCc1c[nH]c2ccc(C(=O)Nc3ccc(-c4ccncc4)cc3)cc12.O=C(O)CCC(=O)O`, for which the Inhibition is given as 99% in the test on Plasmodium falciparum [1], 46% with Plasmodium falciparum [2] and 23% with HepG2.

With `Cc1c2ccncc2c(C)c2c1[nH]c1ccccc12` [ELLIPTECINE], the values for the Inhibition with Plasmodium falciparum [1], in the test on Plasmodium falciparum [2] and in the test with HepG2 were 95%, 97% and 38%, respectively.

Turning to `O=C(/C=C/c1ccsc1)NC1CCC(CN2CCC(c3c[nH]c4ccccc34)CC2)CC1` (centres undefined), the Inhibition in the test on Plasmodium falciparum [1] is recorded as 82%; with Plasmodium falciparum [2] it was 20%; in the test on HepG2, 29%.

Turning to `O=C(/C=C/C=C/c1ccccc1)NC1CCC(CN2CCC(c3c[nH]c4ccccc34)CC2)CC1` (centres undefined), the results for the Inhibition in the test on Plasmodium falciparum [1], in the test on Plasmodium falciparum [2] and in the test on HepG2 were 100%, 66% and 49%, respectively.

With `O=C(NC1CCC(CN2CCC(c3c[nH]c4ccccc34)CC2)CC1)[C@H]1Cc2ccccc2CN1` (some centres undefined), the results for the Inhibition in the test on Plasmodium falciparum [1], with Plasmodium falciparum [2] and in the test with HepG2 were 89%, 35% and 29%, respectively.

Regarding `O=C(/C=C/c1ccc(Cl)c(Cl)c1)N1CCC(CN2CCC(c3c(-c4ccccc4)[nH]c4ccccc34)CC2)CC1`, the Inhibition in the test with Plasmodium falciparum [1] was 100%; in the test with Plasmodium falciparum [2], 99%; in the test on HepG2, 43%.

For `O=C(Nc1ccc(Cl)c(Cl)c1)N1CCC(CN2CCC(c3c[nH]c4ccccc34)CC2)CC1`, the Inhibition is 100% with Plasmodium falciparum [1], 69% in the test on Plasmodium falciparum [2] and 46% in the test on HepG2.

As for `CCN1CCC(N2CCC(n3c(C)nc4cc(C(F)(F)F)ccc43)CC2)CC1`, the values for the Inhibition in the test on Plasmodium falciparum [1], with Plasmodium falciparum [2] and in the test on HepG2 were 93%, 16% and 6%, respectively.

For the compound `CCCCCCC(CC)c1cc(O)c2c(c1)OC(C)(C)c1ccncc1-2.Cl` (centres undefined), the Inhibition was determined as 94% in the test on Plasmodium falciparum [1], 52% in the test with Plasmodium falciparum [2] and 0% with HepG2.

With `Cc1ccc(/C=C/C(=O)NC2CCC(CN3CCC(c4c[nH]c5ccccc45)CC3)CC2)cc1C` (centres undefined), the Inhibition was 100% in the test with Plasmodium falciparum [1]; 71% and 91% in the test on Plasmodium falciparum [2]; 23% and 38% in the test on HepG2.

Take `CC(C)NC(=O)Cn1cc(C2CCN(CC3CCN(C(=O)/C=C/c4ccc(Cl)c(Cl)c4)CC3)CC2)c2ccccc21.O=C(O)C(F)(F)F`: the Inhibition with Plasmodium falciparum [1] amounted to 97%; in the test with Plasmodium falciparum [2], 55%; in the test on HepG2, 31%.

Consider `CC(C)(C)c1ccc(Cn2nc(C(=O)N3CCN(C(=O)C4CCCO4)CC3)c3ccccc32)cc1` (centres undefined), for which the Inhibition in the test on Plasmodium falciparum [1] came to 90%; with Plasmodium falciparum [2], 83%; in the test with HepG2, 0%.

For the compound `CCCCCC(C)C(C)c1cc(O)c2c(c1)OC(C)(C)c1cnccc1-2.Cl` (centres undefined), the results for the Inhibition in the test on Plasmodium falciparum [1], with Plasmodium falciparum [2] and in the test on HepG2 were 94%, 74% and 7%, respectively.

As for `COc1ccc(CN2CCN(CCOC(c3ccccc3)c3ccccc3)CC2)c(O)c1`, the Inhibition in the test with Plasmodium falciparum [1] is reported as 96%; with Plasmodium falciparum [2], 84%; in the test with HepG2, 19%.

As to `COc1ccc(C[C@@H](C)NC[C@H](O)c2cccc(Cl)c2)cc1F`, the Inhibition is on record as 89% with Plasmodium falciparum [1], 75% with Plasmodium falciparum [2] and 6% with HepG2.

As for `CCCc1cc([C@@H](O)[C@@H]2C[C@@H]3CCN2C[C@@H]3CC)c2ccccc2n1`, the Inhibition is given as 100% with Plasmodium falciparum [1], 57% in the test with Plasmodium falciparum [2] and 9% in the test on HepG2.

As for `Oc1cc2c(cc1CN1CCN(Cc3ccccc3)CC1)CCC2`, the Inhibition came to 98% in the test on Plasmodium falciparum [1], 92% in the test on Plasmodium falciparum [2] and 1% with HepG2.

As to `Cc1[nH]c2ccccc2c1C1=CCN(CCCCCNC(=O)/C=C/c2ccc(Cl)c(Cl)c2)CC1`, the Inhibition in the test on Plasmodium falciparum [1] is given as 97%; in the test on Plasmodium falciparum [2], 89%; with HepG2, 28%.

For `COC(=O)c1ccc(CC(C)NCC(O)c2ccc(F)c(Cl)c2)cc1.Cl` (centres undefined), the Inhibition is listed as 98% with Plasmodium falciparum [1], 78% with Plasmodium falciparum [2] and 0% in the test with HepG2.

In the case of `OC(CNCc1ccccc1OC(F)F)c1cccc(C(F)(F)F)c1` (centres undefined), the values for the Inhibition in the test on Plasmodium falciparum [1], with Plasmodium falciparum [2] and in the test on HepG2 were 97%, 52% and 2%, respectively.

As to `CCOC(C(=O)OCC1CCCN(C)C1)(c1ccccc1)c1ccccc1` (centres undefined), the Inhibition stood at 98% in the test with Plasmodium falciparum [1], 3% with Plasmodium falciparum [2] and 13% with HepG2.

By Inhibition is commonly meant the relative decrease from the control value, in per cent.
